The source of these data is PubChem BioAssay (NCATS).

A number with no mark means an inactive call. Records with an inconclusive call do not appear. Activity calls are given as the source filed them. Unless noted, calls come from the whole dose curve; as a rule, active = well fitted curve in either direction with a large enough effect (not every such curve was filed as active); inconclusive = small, poorly fitted or top-dose-only effect, or another doubt; inactive = flat fitted curve, though single readings scatter.

Assay [1] can be described thus: AP1 Signaling Pathway (AID 357).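 Note: ME-180 reporter cells stimulated with EGF at its EC50 level; % is set by controls: 0 for no effect and ±100 for the full control effect.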 Particulars: ME-180 AP-1-bla reporter, EGF-induced, beta-lactamase ratio, 5 h; at 17.2 µM (top of the series) unless noted. An outline of the steps:
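Cells are seeded overnight, exposed to compound titrations and an EC50 level of EGF for 5 hours at 37 °C, then loaded with CCF4 dye for 2.5 hours. Beta-lactamase activity under the AP-1 element is read as a blue/green ratio.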

A short description of assay [2]: NFAT Signaling Pathway (AID 444).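 Note: carbachol stimulus at about its EC50 of 1 µM final; % is set by controls: 0 for no effect and ±100 for the full control effect.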 Particulars: Jurkat NFAT-bla M1, carbachol, beta-lactamase ratio, 5 h; at 17.2 µM (top of the series) unless noted. An outline of the steps: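 Jurkat cells carrying an NFAT-driven β-lactamase reporter and co-transfected muscarinic M1 receptor were treated with compound plus carbachol (1 uM final, an EC50 level) for 5 h at 37 °C. CCF4 loading followed for 1 h at RT; 460/530 nm ratio gave %activity.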

Assay [3] is described as follows: Stat Signaling Pathway (AID 446).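 Note: ME-180 cervical cancer cells given 40 pM IL-6 alongside compound; SIE-controlled beta-lactamase reporter measured as 460/530 nm FRET emission ratio; % is set by controls: 0 for no effect and ±100 for the full control effect.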 The settings on record: ME-180 SIE beta-lactamase reporter, IL-6 stimulated, 5 h; at 17.2 µM (top of the series) unless noted. An outline of the steps:
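Screening format detects activators and inhibitors alike: ME-180 SIE-bla cells stimulated at 40 pM IL-6 for 5 hrs with compound, then dual-emission beta-lactamase read at 405 nm excitation.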

Assay [4] concerns the target Glucocorticoid receptor (Homo sapiens) (UniProt P04150). Put plainly: GR-GFP Redistribution (AID 450;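 active = compounds whose dose series gives a full or clear partial fitted curve of increased nuclear translocation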; note: potency is the fitted concentration of half-maximal effect).
Assay [5] is described as follows: qHTS Assay for Identification of Small Molecule Agonists for Hypoxia Response Element Signaling Pathway (AID 914; active = well fitted activation curve with a large enough effect in the signal ratio, with a control signal flat, not every such curve was filed as active; the % refers to the signal ratio; note: potency is the fitted concentration of half-maximal effect; for activation: % of control where 0% means no effect). The settings on record: ME-180 (cervical carcinoma) HRE-bla reporter, beta-lactamase ratio, CoCl2, 17 h; activation: hits give high values. An outline of the steps: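 HRE-bla ME-180 assay for agonist-like enhancement of an EC50 CoCl2 stimulus: 17 h at 37 degrees Celsius, CCF4 for 2.5 h, ratiometric 460/530 nm signal converted to %Activity and fitted to AC50.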

Chain of Glucocorticoid receptor (Homo sapiens) (P04150 whole entry, looked up): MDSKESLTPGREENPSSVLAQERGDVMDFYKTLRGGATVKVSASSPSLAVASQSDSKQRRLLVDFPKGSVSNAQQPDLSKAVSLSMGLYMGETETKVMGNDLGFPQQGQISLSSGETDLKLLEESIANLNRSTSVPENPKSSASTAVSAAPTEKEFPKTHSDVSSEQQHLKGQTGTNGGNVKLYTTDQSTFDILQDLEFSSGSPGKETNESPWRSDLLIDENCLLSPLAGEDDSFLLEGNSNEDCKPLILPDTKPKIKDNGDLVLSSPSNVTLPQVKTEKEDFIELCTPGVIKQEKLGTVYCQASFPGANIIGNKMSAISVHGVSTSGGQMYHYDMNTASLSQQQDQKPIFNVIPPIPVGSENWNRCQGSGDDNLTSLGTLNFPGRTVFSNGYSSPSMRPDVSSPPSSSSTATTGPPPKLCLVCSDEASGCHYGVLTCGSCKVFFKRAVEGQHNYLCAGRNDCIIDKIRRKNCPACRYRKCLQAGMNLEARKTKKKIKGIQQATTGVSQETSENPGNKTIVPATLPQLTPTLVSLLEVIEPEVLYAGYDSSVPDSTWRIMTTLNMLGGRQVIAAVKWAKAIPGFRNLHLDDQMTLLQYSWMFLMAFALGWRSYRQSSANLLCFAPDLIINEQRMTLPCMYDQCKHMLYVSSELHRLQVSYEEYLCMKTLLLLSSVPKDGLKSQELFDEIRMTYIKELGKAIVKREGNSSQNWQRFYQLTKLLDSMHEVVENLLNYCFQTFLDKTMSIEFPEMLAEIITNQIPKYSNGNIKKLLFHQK

Regarding `COc1ccccc1NC(=O)Nc1nnc(C(C)C)s1`, the values for the activity change, negative = inhibition in assay [1] and in assay [2] were -4.89% and 20.9%, respectively. Moreover, in assay [3], the activity, negative = inhibition is -3.37%. Further, the Potency in assay [4] was above 20.6 µM. Also, in assay [5], the activation is 10.4%.

Take `CCN(CC)CCN1C(=O)C(O)=C(C(=O)c2cc3ccccc3o2)C1c1cccnc1` (stereo not given): the values for the activity change, negative = inhibition in assay [1] and in assay [2] were 4.98% and -3.08%, respectively. Besides, the activity, negative = inhibition in assay [3] is 2.38%. Further, the Potency in assay [4] is above 20.6 µM. In assay [5], the activation is 11.5%.

As for `O=C(NC1CCS(=O)(=O)C1)c1c(NC(=O)C2COc3ccccc3O2)sc2c1CCCC2` (stereo not given), the results for the activity change, negative = inhibition in assay [1] and in assay [2] were -20.8% and -18.5%, respectively. Also, the activity, negative = inhibition in assay [3] is -9.79%. Besides, the Potency in assay [4] was above 20.6 µM; in assay [5], 5.01 µM (active).

Take `O=C(O)CCCC(=O)Nc1ccn(-c2ccccc2)n1`: the activity change, negative = inhibition in assay [1] is 1.68%; in assay [2] it was -4.19%. In addition, the activity, negative = inhibition in assay [3] was 0.897%. The Potency in assay [4] is above 20.6 µM. Moreover, the activation in assay [5] is 6.56%.

In the case of `COC(=O)c1ccc(C(=O)OC)c(NC(=O)c2cc3ccccc3o2)c1`, the activity change, negative = inhibition in assay [1] was -4.57%; in assay [2] it was 3.55%. Moreover, in assay [3], the activity, negative = inhibition was 8.58%. The Potency in assay [4] is above 20.6 µM. For the same compound, the activation in assay [5] is -0.252%.

Take `CC(C)OC(=O)C(CC(=O)O)NCc1ccccc1` (stereo not given): the activity change, negative = inhibition in assay [1] was -7.38%; in assay [2], 10.6%. Moreover, the activity, negative = inhibition in assay [3] is 5.04%. The Potency in assay [4] was above 20.6 µM. Moreover, the activation in assay [5] was 19.8%.

For `C=CC(O)Cc1c(C)n[nH]c1C` (stereo not given), the activity change, negative = inhibition in assay [1] was 18.3%; in assay [2], 4.36%. The activity, negative = inhibition in assay [3] was 7.01%. In addition, the Potency in assay [4] was above 20.6 µM. For the same compound, in assay [5], the activation is 4.5%.

On to `CCCCOc1nc2ccccc2nc1C(C#N)C(=O)NC1CCCCC1` (stereo not given), for which the values for the activity change, negative = inhibition in assay [1] and in assay [2] were 8.43% and -13.6%, respectively. In assay [3], the activity, negative = inhibition was 25.7%. Further, the Potency in assay [4] is above 20.6 µM; in assay [5], 12.6 µM (active).

Take `NC(=O)CSc1nc(N)c2c3c(sc2n1)CCCCC3`: the activity change, negative = inhibition was -2.28% in assay [1] and -8.37% in assay [2]. In addition, the activity, negative = inhibition in assay [3] is -4.35%. In addition, the Potency in assay [4] was above 20.6 µM. For the same compound, the activation in assay [5] is -10.3%.

Turning to `CN1CCN(c2c3c(c(C#N)c4nc5ccccc5n24)CCCC3)CC1`, the activity change, negative = inhibition is 14.7% in assay [1] and 0.538% in assay [2]. In addition, in assay [3], the activity, negative = inhibition is 5.04%. Moreover, the Potency in assay [4] is above 20.6 µM. Besides, the activation in assay [5] is -2.43%.

Consider `CC(C)(C)C1=Nn2c(nnc2-c2ccccn2)SC1`, for which the activity change, negative = inhibition in assay [1] was 4.11%; in assay [2], 0.351%. In addition, the activity, negative = inhibition in assay [3] was 4.69%. The Potency in assay [4] is above 20.6 µM. Besides, the activation in assay [5] is -1.04%.

Turning to `COc1cc(NC(=O)NC(C)(C(F)(F)F)C(F)(F)F)cc(OC)c1OC`, the activity change, negative = inhibition in assay [1] was -9.62%; in assay [2], 19.4%. The activity, negative = inhibition in assay [3] is -4.15%. The Potency in assay [4] was above 20.6 µM. In addition, in assay [5], the activation was -29.2%.

Take `CCOC(=O)C(C(=O)OCC)N(C#N)c1nc(SC)nc(N(C)C)n1`: the activity change, negative = inhibition in assay [1] is -8.06%; in assay [2] it was -23.5%. Moreover, in assay [3], the activity, negative = inhibition is -8.92%. The Potency in assay [4] is above 20.6 µM. Besides, the activation in assay [5] was -11.1%.

With `COc1ccc(C(=O)OC(C)CN2CCN(C)CC2)cc1OC` (stereo not given), the activity change, negative = inhibition in assay [1] is 4.78%; in assay [2], -6.37%. In addition, the activity, negative = inhibition in assay [3] was 11.6%. Also, the Potency in assay [4] is above 20.6 µM. Also, in assay [5], the activation is 7.74%.

Regarding `CC(=O)N1CC=C2C(C#N)=C(N)C(C#N)(C#N)[C@H](c3ccoc3)[C@H]2C1`, the activity change, negative = inhibition in assay [1] was 8.44%; in assay [2], -12.2%. The activity, negative = inhibition in assay [3] was 10.5%. The Potency in assay [4] was above 20.6 µM. The activation in assay [5] is -26.3%.

In the case of `CCN(CC)CCNC(=O)c1ccccc1N`, the activity change, negative = inhibition in assay [1] is 4.21%; in assay [2], -28.8%. The activity, negative = inhibition in assay [3] is 6.63%. Besides, in assay [4], the Potency is above 20.6 µM. The activation in assay [5] is 10.3%.

`CCn1c(-c2ccco2)n[nH]c1=S`: the activity change, negative = inhibition is 14% in assay [1] and 4.37% in assay [2]. In addition, in assay [3], the activity, negative = inhibition was 4.5%. Also, in assay [4], the Potency is above 20.6 µM. Moreover, the activation in assay [5] was 13.1%.

In the case of `Cc1ccc(OCc2nnc(NC(=O)c3ccco3)s2)c(C)c1`, the activity change, negative = inhibition was -4.34% in assay [1] and 11.7% in assay [2]. Further, the activity, negative = inhibition in assay [3] was -14.8%. Besides, in assay [4], the Potency was above 20.6 µM. Further, the activation in assay [5] was -11.9%.

On to `CCOc1ccc(/C(O)=C2/C(=O)C(=O)N(CCN(C)C)C2c2ccccc2)cc1Cl` (stereo not given), for which the activity change, negative = inhibition in assay [1] is 8.45%; in assay [2], 1.62%. Besides, the activity, negative = inhibition in assay [3] was 7.84%. In addition, in assay [4], the Potency was above 20.6 µM. Moreover, in assay [5], the activation was 2.13%.

`CC1(C)CC(=O)C(C=Nc2ccc(Cl)cn2)=C(O)C1`: the activity change, negative = inhibition is -10.2% in assay [1] and 17.4% in assay [2]. Moreover, in assay [3], the activity, negative = inhibition is 21.1%. Also, the Potency in assay [4] is above 20.6 µM. The activation in assay [5] was -14.7%.

With `O=C1C(=O)N(Cc2cccnc2)C(c2ccccn2)/C1=C(/O)c1ccccc1` (stereo not given), the figures for the activity change, negative = inhibition in assay [1] and in assay [2] were -5.8% and -4.6%, respectively. The activity, negative = inhibition in assay [3] was 4.87%. Further, the Potency in assay [4] is above 20.6 µM. The activation in assay [5] is 2.14%.

As to `CCOC(=O)C(CC(=O)O)N1CCCCC1` (stereo not given), the values for the activity change, negative = inhibition in assay [1] and in assay [2] were 4.69% and 10.9%, respectively. For the same compound, the activity, negative = inhibition in assay [3] was 3.36%. For the same compound, the Potency in assay [4] is above 20.6 µM. Besides, the activation in assay [5] was 11.2%.

On to `COc1ccc(C(=O)Cn2c(Br)nc3c2c(=O)n(C)c(=O)n3C)cc1OC`, for which the activity change, negative = inhibition in assay [1] is 7.09%; in assay [2], 25.7%. In addition, the activity, negative = inhibition in assay [3] was 0.59%. Besides, the Potency in assay [4] was above 20.6 µM. Moreover, in assay [5], the activation is 8.03%.
